Compound activity from PubChem BioAssay.
AmpC inh detg: inhibitors of E. coli AmpC beta-lactamase with detergent | AmpC hydrolysis of nitrocefin, absorbance 480 nm, 0.01% Triton | 370,000 tested, 0.041% active | Potency, µM (highest dose often 114 µM), hits mostly inhibitors; further: nearly all actives have a fitted effect of over 25% in size
Target sequence (P00811 whole entry, looked up): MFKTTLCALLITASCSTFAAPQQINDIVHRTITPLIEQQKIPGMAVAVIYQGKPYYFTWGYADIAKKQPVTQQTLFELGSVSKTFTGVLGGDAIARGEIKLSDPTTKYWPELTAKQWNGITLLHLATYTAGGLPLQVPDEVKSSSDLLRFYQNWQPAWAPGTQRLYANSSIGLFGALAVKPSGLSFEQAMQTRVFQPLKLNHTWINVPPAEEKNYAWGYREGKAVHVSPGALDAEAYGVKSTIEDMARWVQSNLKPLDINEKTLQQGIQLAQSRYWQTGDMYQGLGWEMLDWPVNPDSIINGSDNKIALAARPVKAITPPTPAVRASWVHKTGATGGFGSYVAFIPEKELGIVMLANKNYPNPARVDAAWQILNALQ
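AmpC (5.3 nM in the dispensed reagent) in 20 mM phosphate pH 7.0 with 0.01% (detergent screen) or 0.0001% Triton X-100 was preincubated with compounds for 15 min at room temperature. Nitrocefin was then added from an 800 uM solution, and hydrolysis was followed at 480 nm.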
RE007 growth inh: less growth of the S. pombe RE007 Vpr strain | 360,000 tested, 0.21% active | S. pombe RE007 Vpr strain, BacTiter-Glo ATP luminescence, 24 h | AID 651644 | Potency, µM (doses to about 92.2 µM), usual class: inhibitors; active means well fitted falling curve with a large enough effect; inconclusive means small, poorly fitted or top-dose-only effect; inactive means no such curve, though single readings can be large or run the other way; further: nearly all actives have a fitted effect of over 50% in size
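Fission yeast strain RE007, carrying one chromosomally integrated HIV-1 vpr copy, was seeded at OD 0.01 in PMG+AL medium with 23 nL pinned compound. After 24 h at 30 °C and 99% humidity, viability was read by BacTiter-Glo luminescence.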
SARS PLpro yeast: SARS-CoV PLP inhibition in yeast | S. cerevisiae expressing SARS-CoV PLpro, growth rescue | Potency, µM (top dose mostly 32.9 µM), hits mostly activators | 330,000 tested, 0.19% active | AID 485353; calls by dose curve; further: nearly all actives have a fitted effect of over 55% in size
Tb PYK inh: inhibitors of Trypanosoma brucei pyruvate kinase. Q57TT1. TbPYK enzyme, Kinase-Glo Plus ATP luminescence, 45 min. Potency, µM (series often up to 76.8 µM), actives largely listed as inhibitors. 410,000 tested, 0.12% active. AID 624173; further: nearly all actives have a fitted effect of over 50% in size
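Screened from lowest to highest concentration, compounds were pinned into TbPYK/substrate mixtures, and ADP (130 uM final) was added. Plates sat at room temperature for 45 min prior to Kinase-Glo Plus detection by luminescence.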
Sm TGR block: inhibitors of Schistosoma mansoni thioredoxin glutathione reductase. purified TGR, DTNB reduction, TNB absorbance 405 nm. Potency, µM (doses to about 114 µM), actives largely listed as inhibitors. 360,000 tested, 3% active. Q962Y6; further: nearly all actives have a fitted effect of over 60% in size
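TGR 20 nM + NADPH 100 uM (dispensed conc.), cpd preinc 15 min RT; start with NADPH (500 uM addition) then DTNB (15 mM addition). Kinetic TNB absorbance, 405 nm filter. Four-parameter Hill fit across titration.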
AmpC inh no detg: AmpC beta-lactamase inhibition without detergent | P00811 | AmpC nitrocefin hydrolysis, absorbance 480 nm, 0.0001% Triton | Potency, µM (highest dose often 57.1 µM), usual class: inhibitors | 330,000 tested, 0.52% active; further: nearly all actives have a fitted effect of over 20% in size
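20 mM phosphate pH 7.0 + 0.01% (detergent screen) or 0.0001% Triton X-100; 5.3 nM AmpC reagent; cpd preinc 15 min RT; nitrocefin (800 uM stock) to start; A480 q20 s × 4 min; Activity was normalised to no-enzyme and no-compound control wells.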
Large screens that a line does not name were inactive. Most compounds without a hit are left out; they make up all but 3.3% or so of the library. Unless noted, the call rests on the fitted dose curve; in most records, active means well fitted curve in the direction sought with a large enough effect; inconclusive means small, poorly fitted or top-dose-only effect, or another doubt; inactive means no such curve, though single readings can be large; an effect the other way counts as inactive or inconclusive.

CC(=O)Nc1nonc1-c1nnc(SCc2ccc(F)cc2Cl)n1C	none (no result: RE007 growth inh, SARS PLpro yeast, AmpC inh no detg)
O=C(CCC1COc2ccccc2O1)NCC1COc2ccccc2O1 (stereo not given)	AmpC inh detg inconclusive
COc1ccc(C)cc1NC1(c2ccccc2)C(=O)c2ccccc2C1=O	none (no result: RE007 growth inh, SARS PLpro yeast, AmpC inh no detg)
CCOc1ccc(CCNC(=O)COC(=O)/C=C/c2ccc(C)o2)cc1OCC	Sm TGR block 50µM
Cn1c(SCC(=O)NC2CCCCC2)nnc1-c1ccncc1	AmpC inh detg inconclusive
O=[N+]([O-])c1ccc(-c2csc(N/N=C/c3cccnc3)n2)cc1	none
O=C(C1=C[C@@H]2[C@H]3C(=O)N(c4ccccc4Cl)C(=O)[C@H]3[C@@H](C(=O)c3ccc(Cl)cc3)N2C=C1)c1ccccc1	Sm TGR block 25µM (no result: RE007 growth inh, Tb PYK inh)
Cc1ccc(Cn2cc(S(=O)(=O)c3ccccc3)c(=O)c3cc(F)c(N4CCOCC4)cc32)cc1	none (no result: RE007 growth inh, SARS PLpro yeast, AmpC inh no detg)
CCCn1c(SCC(O)c2cccc(OC)c2)nc2ccccc21 (stereo not given)	none (no result: RE007 growth inh, SARS PLpro yeast, AmpC inh no detg)
CCCC(=O)N1c2ccccc2[C@@H](N(C(C)=O)c2ccccc2)C[C@H]1C	none
NC(=O)C1CCN(C(=O)/C=C/c2ccco2)CC1	Sm TGR block 7.94µM
COc1cccc(NC(=O)C2Cc3ccccc3CN2C(=O)c2ccco2)c1 (stereo not given)	Sm TGR block 35.5µM
Cc1ccc(Cc2nc3ccccc3nc2SCC(=O)NCCc2ccccc2)cc1	none (no result: RE007 growth inh, SARS PLpro yeast, AmpC inh no detg)
Cc1ccc(-c2nc(=S)c3c(n2Cc2ccco2)CCCC3)cc1	AmpC inh detg inconclusive, Sm TGR block 8.91µM
CN1C(C(=O)NCc2ccccc2)CC2Cn3c(nc4ccccc43)C21 (stereo not given)	none
CCOc1ccc(CCNS(=O)(=O)c2c(C)nc3sc(C)cn3c2=O)cc1OCC	none (no result: RE007 growth inh, SARS PLpro yeast, AmpC inh no detg)
CCOC(=O)C1CCCN(C(=O)c2ccc(C(=O)c3ccccc3)cc2)C1 (stereo not given)	AmpC inh detg inconclusive
O=C1Nc2ccccc2SC1c1ccccc1 (stereo not given)	none
O=C(N/N=C/c1ccc(N2CCOCC2)o1)c1cccc([N+](=O)[O-])c1	Tb PYK inh 13µM, Sm TGR block 11µM
O=C(CS(=O)(=O)c1cccc2nsnc12)Nc1cc(F)ccc1F	none (no result: RE007 growth inh, SARS PLpro yeast, AmpC inh no detg)
CC(=O)NC(=O)NC1OC(=O)C(Cl)=C1Cl (stereo not given)	AmpC inh detg inconclusive, Sm TGR block 3.5µM
COc1ccccc1N1C(=O)CC(N2CCN(c3ccc([N+](=O)[O-])cc3)CC2)C1=O (stereo not given)	Sm TGR block 39.8µM
CCC(SC1=NCCS1)C(=O)Nc1nnc(-c2ccccc2OC)s1 (stereo not given)	AmpC inh no detg 10µM
CC(=O)c1cc2c(cc1NC(=O)CCn1cnnn1)OCO2	Sm TGR block 50µM
Cc1ccc2nc(SCCCCOc3ccccc3)[nH]c2c1	RE007 growth inh 56µM
COc1ccc(C2c3cc(OC)c(OC)cc3CC(=O)N2c2ccc(C)c(F)c2)cc1 (stereo not given)	none (no result: RE007 growth inh, SARS PLpro yeast, AmpC inh no detg)
COC/C=C/C1=CC2=CC(=O)C(C)(OC(=O)c3cnc4ccccc4n3)C(=O)C2=CN1c1ccc(CO)cc1 (stereo not given)	AmpC inh detg inconclusive, Sm TGR block 44.7µM (no result: RE007 growth inh, Tb PYK inh)
CCOC(=O)c1c(N2C(=O)C=CC2=O)sc(C)c1C	RE007 growth inh 13µM, Tb PYK inh 25µM, Sm TGR block 0.45µM
CCC(=O)N1CCc2cc(S(=O)(=O)Nc3cc(C)ccc3OC)ccc21	none (no result: RE007 growth inh, SARS PLpro yeast, AmpC inh no detg)
O=S1(=O)c2cccc3cccc(c23)N1CCCN1CCN(c2ccc(F)cc2)CC1	none (no result: AmpC inh detg, RE007 growth inh, SARS PLpro yeast, Sm TGR block, AmpC inh no detg)
CC1=C/C(=C/N(C)C)C(=O)O1	AmpC inh detg inconclusive, Sm TGR block 20µM
COC/C=C/C1=CC2=CC(=O)C(C)(OC(=O)c3cnc4ccccc4n3)C(=O)C2=CN1CC(C)C (stereo not given)	none (no result: AmpC inh detg, SARS PLpro yeast, Sm TGR block, AmpC inh no detg)
CCOc1ccc(-c2nnc(SCC(=O)Oc3ccccc3)o2)cc1	none (no result: RE007 growth inh, SARS PLpro yeast, AmpC inh no detg)
S=C(Nc1ccc(Cl)cc1)c1nc2ccccc2[nH]1	RE007 growth inh 6.3µM
COc1ccc(CCC(C)N2CCC(Oc3ccc(C(=O)N4CCCC4)cc3)CC2)cc1 (stereo not given)	Sm TGR block 28µM
CCc1ccc(CN2CCC(CO)(CC3CCCCO3)CC2)o1 (stereo not given)	none
CC1=NN(c2ccccc2)C(=O)/C1=C\c1ccc(Oc2ccc([N+](=O)[O-])cc2[N+](=O)[O-])cc1	AmpC inh detg inconclusive, Sm TGR block 12.6µM, AmpC inh no detg inconclusive
CCOC(=O)C1CCCN(C(=O)c2ccc(CS(=O)(=O)Cc3ccccc3C)o2)C1 (stereo not given)	Sm TGR block 28µM
O=C(NCCc1ccccc1)/C(=C/c1ccco1)c1ccccc1	Sm TGR block 12.6µM
CCCC(=O)N(c1ccc2oc(=O)sc2c1)S(=O)(=O)c1ccccc1	AmpC inh detg inconclusive, Tb PYK inh inconclusive, AmpC inh no detg 10µM
CN1[C@@H]2CCC[C@@H]1CC(NC(=O)c1nn(C)c3ccccc13)C2 (stereo not given in full)	none (no result: AmpC inh detg, RE007 growth inh, SARS PLpro yeast, Sm TGR block, AmpC inh no detg)
Cc1ccc(CNC(=O)CC(C)S(=O)(=O)c2ccc3c(c2)NC(=O)CO3)cc1 (stereo not given)	none
CCOc1ccccc1CNc1nc2nc(C)c(CC(=O)OC)c(=O)n2[nH]1	none (no result: RE007 growth inh, SARS PLpro yeast, AmpC inh no detg)
CCCC(O)(CCC)C(=O)NN(C(=O)CCl)c1ccccc1	Sm TGR block 11µM
CCOC(=O)/C=C1\CN(CCC(C)C)S(=O)(=O)c2ccccc21	Sm TGR block 56µM
COc1cc(/C=C2/C(=O)N(c3ccc(C(=O)O)cc3)N=C2C)cc(OC)c1O	Tb PYK inh inconclusive, Sm TGR block 10µM
CCOC(=O)C1CCCN(C(=O)c2ccc(CS(=O)(=O)c3ccc(C)cc3)o2)C1 (stereo not given)	Sm TGR block 20µM
COc1ccc(-c2cn(-c3cccc(C)c3)c(=O)[nH]2)cc1OC	Sm TGR block 12.6µM
Cn1cccc1/C=N/n1c(-c2ccc(Cl)cc2)n[nH]c1=S	Tb PYK inh inconclusive
Cc1ccc(/C=C/C(=O)N2CCN(S(=O)(=O)/C=C/c3ccccc3)CC2)o1	Sm TGR block 14.1µM
O=C(CN1C(=O)C2CCCCN2c2ccc(C(=O)N3CCCC3)cc21)NCc1cccc(Cl)c1 (stereo not given)	none (no result: RE007 growth inh, SARS PLpro yeast, AmpC inh no detg)
O=C(/C=C/c1ccco1)NCC1COc2ccccc2O1 (stereo not given)	Sm TGR block 0.891µM
O=C(NC(=S)NC1CCCc2ccccc21)c1ccco1 (stereo not given)	Sm TGR block inconclusive
O=C(O)CCc1ccc(-c2ccc(F)cc2)n1CC1CCCO1 (stereo not given)	Sm TGR block inconclusive
CC(CCc1ccc(O)cc1)N1CCC(Oc2ccc(C(=O)N3CCCC3)cc2)CC1 (stereo not given)	none
